Measurements published in PubChem BioAssay (NCI).
This is part of a sample that, as a whole, favours compounds with a hit. Of some 83,000 tested, about 20% had one in any assay.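 The test compound was applied at a single concentration to cells in 96-well plates for 48 hours, and percent growth was recorded.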 Unmarked numbers belong to inactive results. Calls of active or inactive are those of the source. How the source made its calls: active means growth percent below 10; inactive means the rest.

What was measured:
Assay in all cases: NCI-60 one-dose screen, 48 h (100 = growth as untreated, 0 = no growth, -100 = all killed)
Conditions in all cases: 10 µM unless noted
SR leukemia = test system: SR leukemia
RPMI-8226 leukemia = test system: RPMI-8226 leukemia
OVCAR-8 ovarian = test system: OVCAR-8 ovarian
OVCAR-5 ovarian = test system: OVCAR-5 ovarian
OVCAR-4 ovarian = test system: OVCAR-4 ovarian
SK-OV-3 ovarian = test system: SK-OV-3 ovarian
IGROV1 ovarian = test system: IGROV1 ovarian
OVCAR-3 ovarian = test system: OVCAR-3 ovarian
HS 578T breast = test system: HS 578T breast
NCI/ADR-RES ovarian = test system: NCI/ADR-RES ovarian

Row | Structure (SMILES) | growth (SR leukemia) | growth (RPMI-8226 leukemia) | growth (OVCAR-8 ovarian) | growth (OVCAR-5 ovarian) | growth (OVCAR-4 ovarian) | growth (SK-OV-3 ovarian) | growth (IGROV1 ovarian) | growth (OVCAR-3 ovarian) | growth (HS 578T breast) | growth (NCI/ADR-RES ovarian)
1 | N#Cc1c(-c2ccccc2)cc(-c2ccccc2)n(CC(=O)O)c1=O | 25% | 50.4% | 57.1% | 94.4% | 93% | 99.9% | 61.4% | 17.7% | 51.6% | 26.2%
2 | C[C@H]1c2cccc(O)c2C(O)=C2C(=O)[C@]3(O)C(O)=C(C(N)=O)C(=O)[C@@H](N(C)C)[C@@H]3[C@@H](O)[C@@H]21 | 30% | 27% | 33.5% | 78.4% | 66.8% | 70.2% | 21.4% | 49% | 69.8% | –
3 | COc1cccc(/C=N/Nc2nc3ccccc3s2)c1OC | 45.9% | 74.8% | 76.5% | 97.7% | 92.2% | 78.5% | 81.9% | 98.3% | 97.9% | 91.7%
4 | C/C(=C\CCc1ccoc1)CC/C=C(\C)CCCC1COC(=O)C1 (stereo not drawn) | 100% | 97.1% | 95.6% | 101% | 87.6% | 101% | 96.1% | 105% | 97.5% | –
5 | N#CC(C#N)C(C#N)C#N | 109% | 107% | 97.4% | 111% | 98.6% | 84% | 112% | 104% | 102% | –
6 | N#Cc1ccccc1C#Cc1ccccc1C#Cc1ccc(OCCCCCCOc2ccc(C#Cc3ccccc3C#Cc3ccccc3C#N)cc2)cc1 | 113% | 108% | 98.7% | 96% | 107% | 111% | -19% (active) | 126% | 110% | –
7 | Cc1[nH]ccc2cc3nc4ccccc4c3cc12 | 3.33% (active) | 15.9% | 20.6% | 42% | 38.4% | 34.7% | 23.6% | 41.6% | 55.3% | –
8 | C[N+]1(C)C2CC[C@@H]1CC(OC(=O)C(O)c1ccccc1)C2 (stereo partly drawn) | 115% | 93.9% | 108% | 106% | 110% | 117% | 103% | 121% | 119% | 103%
9 | COc1ccc(CCN2C(=O)CCC3=C2CCCC3=O)cc1OC | 101% | 98.1% | 102% | 104% | 102% | 100% | 108% | 120% | 94.6% | 98.2%
10 | O=CN1N=C(c2ccc(Nc3ccnc4cc(Cl)ccc34)cc2)CC1c1ccc(Cl)cc1 (stereo not drawn) | -23.3% (active) | 4.55% (active) | 33.1% | 41.9% | 38.1% | 4.28% (active) | 27.3% | -24.1% (active) | 28.1% | 0.514% (active)
11 | CC(=O)c1ccccc1NC(=O)C(C)(c1ccccc1)c1ccccc1 | 65.9% | 57.3% | 90.2% | 91.3% | 97.9% | 103% | 101% | 103% | 34.3% | –
12 | CC(C)CNc1nc(N=[N+]=[N-])nc(NCC(C)C)n1 | -7.86% [100 µM] (active) | 33.1% [100 µM] | 57.3% [100 µM] | 75% [100 µM] | 52.7% [100 µM] | 83.7% [100 µM] | 70.9% [100 µM] | 60.1% [100 µM] | 61.1% [100 µM] | –
13 | C=C1CC[C@@H]2[C@](C)(COC(C)=O)[C@H](OC(C)=O)CC[C@@]2(C)[C@@H]1CC(NCc1ccccc1)C1=CCOC1=O (stereo partly drawn) | 20.9% | 3.18% (active) | 28.2% | 102% | 35.9% | 79.2% | 62.9% | 31.8% | 86.4% | 23.5%
